Reference: PubChem BioAssay AID1508622 (National Center for Advancing Translational Sciences (NCATS), 2021)
The source made the active and inactive calls. Where a call stands in place of a potency, no number is given. Calls follow the shape of the dose curve; as a rule, active = well fitted activation curve with a large enough effect; inconclusive = small, poorly fitted or top-dose-only effect; inactive = no such curve, though single readings can be large or run the other way.

Assay: Confirmatory qHTS for Identification of Small Molecule Activators of Huntingtin-Antisense Promoter Activity
Conditions: HEK293 HTT-AS promoter firefly luciferase reporter, 24 h; series mostly up to 57.5 µM
In short: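 HEK293 luciferase reporter cells, 2,500/well, cultured 24 h, then exposed to compounds at up to 57.5 uM final for 24 h at 37C. Firefly luciferase luminescence read; normalized to vehicle (0%) and zero RLU (-100%).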
Potency is read from the fitted curve at half-maximal effect.

SMILES	Potency
O=C(NCCC1=CCCCC1)c1ccc2c(c1)N(Cc1cccc(Cl)c1)C(=O)c1ccccc1S2(=O)=O	inactive
FC(F)(F)c1cccc(Nc2nc3nonc3nc2Nc2ccc(Cl)cc2)c1	inactive
CCN(Cc1ccccc1)C(=O)C1CCN(S(=O)(=O)c2c(C)noc2/C=C/c2ccc(C)cc2)CC1	inactive
CC(C)(C)c1ccc(C(=O)Nc2ccc3c(c2)CCCN3C(=O)c2cccs2)cc1	inactive
CN[C@H]1[C@@H](O)[C@@H]2O[C@@H]3O[C@H](C)CC(=O)[C@]3(O)O[C@@H]2[C@@H](NC)[C@H]1O	inactive
CCOc1ccc(S(=O)(=O)NCCc2sc3nc(-c4ccc(C)cc4)nn3c2C)cc1	inactive
Cc1cc(C)c(NS(=O)(=O)c2ccc(-c3cnc(C4CC4)o3)cc2)c(C)c1	inactive
COc1ccc(-c2noc(N3CCC(C(=O)N4CCN(c5cccc(OC)c5)CC4)CC3)n2)cc1	inactive
CCc1ccc(NC(=O)c2ccc(F)c(S(=O)(=O)N(C)C3CCCCC3)c2)cc1	inactive
CCc1ccc(NC(=O)CSc2nc(=O)n(Cc3cccnc3)c3c2CCC3)cc1	inactive
CCOc1ccc(CCNC(=O)C(CC(C)C)N2Cc3ccccc3C2=O)cc1OCC (centres undefined)	inactive
Cn1cnc(S(=O)(=O)N2CCC(C(=O)Nc3ccc(Cl)c(C(F)(F)F)c3)CC2)c1	inactive
COc1ccc(-c2nc3sc(CCNS(=O)(=O)c4ccccc4)c(C)n3n2)cc1	inactive
CCOc1ccc(CCNC(=O)c2cc3c(-c4cccc(OC)c4)nn(C)c3s2)cc1OCC	inactive
Cc1cc(C)cc(NC(=O)CCCn2c3ccccc3c(=O)c3ccccc32)c1	inactive
O=C(NCCn1cc(SCc2ccccc2)c2ccccc21)c1cccs1	inactive
COc1cc(OC)cc(C(=O)Nc2ccc3c(c2)CCCN3C(=O)c2cccs2)c1	inactive
COc1ccc(-c2noc(Cn3c(=O)c4ccccc4n(CC(=O)Nc4cccc(C(F)(F)F)c4)c3=O)n2)cc1	inactive
CCc1ccc(C2CC(=O)Nc3c2c(C)nn3-c2nc(C)cc(C)n2)cc1 (centres undefined)	inactive
Cc1ccc2c(c1)N(C(=O)c1ccc(F)cc1)C(C)(C)CC2(C)c1ccccc1 (centres undefined)	inactive

SMILES	Potency
NC(=O)Nc1cc(-c2ccc(CN3CCOCC3)cc2)sc1C(N)=O	23.9 µM (active)
Cc1cccc(CS(=O)(=O)Cc2ccc(C(=O)NCc3ccc(Cl)cc3)o2)c1	inactive
CCN1C(=O)c2ccccc2Sc2ccc(NC(=O)Nc3cccc([N+](=O)[O-])c3C)cc21	inactive
COc1ccccc1NC(=O)CN1C(=O)C(C)(C)c2ccccc21	inactive
CC(=O)N1CCCc2cc(S(=O)(=O)N3CCN(c4ccccc4F)CC3)ccc21	inactive
CCCCOc1cccc(C(=O)N(Cc2ccc(C)o2)c2ccccn2)c1	inactive
COc1cc(CNC(=O)c2ccc3nc(Cc4ccccc4)oc3c2)cc(OC)c1OC	inactive
COC(=O)C1=C(CS(=O)(=O)c2ccc(C)cc2C)NC(=O)NC1c1ccc(C)cc1 (centres undefined)	inactive
O=C(COCc1cc(-c2cccs2)on1)N1CCN(c2cccc(Cl)c2)CC1	inactive
CCN(Cc1ccccc1)C(=O)c1cc(-c2ccccc2)n[nH]1	0.953 µM (active)
COCCNc1nc(NCc2cccc(Cl)c2)c2cnn(C)c2n1	inactive
COc1cccc(CNC(=O)c2cc3c(-c4ccccc4F)nn(C)c3s2)c1	inactive
COc1ccc2[nH]cc(CCNC(=O)c3cnn(-c4ccc(C)cc4)c3C3CCN(C(=O)OC(C)(C)C)CC3)c2c1	inactive
CCCCOc1ccc(CNC(=O)c2ccc(NC(=O)N3CCSc4ncccc43)cc2)cc1	inactive
CCN(CC)S(=O)(=O)c1ccc(C(=O)NCCSc2c(-c3ccc(OC)cc3)[nH]c3ccccc23)cc1	inactive
CN1C(=O)c2ccccc2Sc2ccc(NC(=O)NCc3ccc(Cl)cc3)cc21	inactive
N#CCNC(=O)c1ccc(-c2ccnc(Nc3ccc(N4CCOCC4)cc3)n2)cc1	inactive
CC(C)Cc1ccc(S(=O)(=O)Nc2ccc3[nH]c(=O)[nH]c3c2)cc1	inactive
O=C(CCCn1ccc2cc(S(=O)(=O)N3CCCC3)ccc21)NCc1ccc(Cl)cc1	inactive
